Results filed as inconclusive are left out. Calls of active or inactive are those of the source. Calls come from the whole dose curve; as a rule, active = well fitted inhibition curve with a large enough effect; inconclusive = small, poorly fitted or top-dose-only effect, or effect the other way; inactive = flat fitted curve, though single readings scatter.
assay: VP16 selectivity assay for inhibitors of ROR gamma transcriptional activity; conditions: Drosophila Schneider Gal4-VP16 UAS-luciferase reporter, 20 h; series mostly up to 92.2 µM; activity change, negative = inhibition: at the top concentration
How it was run: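 Luciferase luminescence read after 20 hr induction with 700 uM (final) copper sulfate at ambient temperature, following 1 hr compound pretreatment. Counter-screen uses Schneider cells carrying metallothionein-driven Gal4 DBD–VP16 and a UAS-Photinus luciferase reporter.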

Activity change, negative = inhibition, inactive:
COc1cc(O)c(C(CC(=O)N2CC(C)OC(C)C2)c2ccc3c(c2)OCO3)c(OC)c1 (configuration not stated) -11.2%
COc1ccc(C(CC(=O)N2CCCC(C)C2)c2c(O)cc(OC)cc2OC)c(OC)c1 (configuration not stated) 3.14%
COc1cc(O)c(C(CC(=O)N2CCCC(CN3CCCCC3)C2)c2ccc3c(c2)OCO3)c(OC)c1 (configuration not stated) -3.73%
COc1cc(O)c(C(CC(=O)N2CCC(C)CC2)c2ccc(OC)c(OC)c2)c(OC)c1 (configuration not stated) 23%
COc1ccccc1CNC(=O)[C@@H](NC(=O)C1CCN(C(=O)[C@@H]2CCCN2C(=O)OC(C)(C)C)CC1)C(C)C 6.66%
COc1cc(O)c(C(CC(=O)N(Cc2ccccc2)Cc2ccccc2)c2ccc3c(c2)OCO3)c(OC)c1 (configuration not stated) -7.83%
COc1cc(O)c(C(CC(=O)N2CCCC(C(=O)c3ccccc3)C2)c2ccc3c(c2)OCO3)c(OC)c1 (configuration not stated) 4.06%
COc1cc(O)c(C(CC(=O)N2CCCCC2)c2ccc3c(c2)OCO3)c(OC)c1 (configuration not stated) 21.3%
COc1ccc(C(=O)Nc2cc(-c3ccc(C)cc3)no2)cc1 -29%
CC(C)[C@H](NC(=O)C1CCN(C(=O)[C@@H]2CCCN2C(=O)OC(C)(C)C)CC1)C(=O)NCc1ccc(F)cc1 13%
COc1cc(O)c(C(CC(=O)N2CCCC(C)C2)c2cccc3ccccc23)c(OC)c1 (configuration not stated) -28.4%

Potency, active:
CC(C)(C)c1ccc([S+](=O)([O-])Nc2ccccc2C(O)(C(F)(F)F)C(F)(F)F)cc1 11.5 µM
CC(C)(C)c1ccc(S(=O)(=O)Nc2ccc(C(O)(C(F)(F)F)C(F)(F)F)cc2)cc1 18.2 µM
CC1CCCN(C(=O)CC(c2ccc3c(c2)OCO3)c2c(O)cccc2Cl)C1 (configuration not stated) 40.7 µM
CCOc1ncccc1C(=O)OCC(=O)Nc1ccc(-c2nc3ccc(C)cc3s2)cc1 2.57 µM
CCOC(=O)Cn1c(CN2CCc3ccccc3C2)nc2c1c(=O)n(C)c(=O)n2C 5.12 µM
COc1cc(OC)c(C(c2ccccc2)C(C)(C)C(=O)N2CC(C)CC(C)C2)c(OC)c1 (configuration not stated) 18.2 µM

Reference: PubChem BioAssay AID489036 (National Center for Advancing Translational Sciences (NCATS), 2010)
